# Assay outcomes as filed in PubChem.
# GLP-1R agonist: qHTS of GLP-1 Receptor Agonists; Glucagon-like peptide 1 receptor (Homo sapiens), P43220; HEK293 GLP-1R CRE-luciferase, luminescence, 4-6 h; cells express a hypersensitive GLP-1R form; Potency, µM (series often up to 45.6 µM), without a hit: at the highest dose activation, hits mostly activators; 0.007% of 380,000 active; note: % of control where 0% means no effect
# Target sequence (P43220 whole entry, looked up): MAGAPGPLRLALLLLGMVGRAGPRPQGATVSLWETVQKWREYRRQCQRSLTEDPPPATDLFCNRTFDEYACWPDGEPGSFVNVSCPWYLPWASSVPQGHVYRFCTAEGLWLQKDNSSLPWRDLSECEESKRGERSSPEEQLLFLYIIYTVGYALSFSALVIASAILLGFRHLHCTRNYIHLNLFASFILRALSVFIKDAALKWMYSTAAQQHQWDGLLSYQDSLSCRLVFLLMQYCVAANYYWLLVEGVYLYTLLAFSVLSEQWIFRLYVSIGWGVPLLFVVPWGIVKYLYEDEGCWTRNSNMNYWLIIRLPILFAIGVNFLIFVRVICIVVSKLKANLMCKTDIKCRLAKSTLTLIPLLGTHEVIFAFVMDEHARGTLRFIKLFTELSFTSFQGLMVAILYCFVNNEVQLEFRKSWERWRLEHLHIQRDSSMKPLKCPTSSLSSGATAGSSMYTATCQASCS
# PTHR1 agonist: qHTS for PTHR1 Agonists: Primary Screen; Parathyroid hormone/parathyroid hormone-related peptide receptor (Homo sapiens), Q03431; HEK293 GP2 PTHR1 cells, GloSensor cAMP luminescence, 1 h; Potency, µM (top dose mostly 115 µM), for the others: top-dose activation, most hits filed as activators; 0.075% of 410,000 active; AID 743266, 2014; note: nearly all actives have a fitted effect of over 55% in size
#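 HEK-293-derived GP2 cells expressing PTHR1 and a GloSensor cAMP reporter, 3,000/well, plated overnight, given luciferin plus IBMX (each 0.5 mM as added) for 1 h at 37 °C, then compound for 1 h at 37 °C. Luminescence was read after 15 min at room temperature.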
# GLS inh: qHTS for Inhibitors of Glutaminase (GLS) | 0.21% of 410,000 active | AID 624170, 2012 | GLS enzymatic activity, qHTS titration | Potency, µM (highest dose often 45.5 µM), inactives show top-dose activity change, negative = inhibition, usual class: inhibitors | Glutaminase kidney isoform, mitochondrial (Homo sapiens), O94925; note: % is set by controls: 0 for no effect and ±100 for the full control effect
#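 Human kidney-isoform GLS in 45 mM KH2PO4 pH 8.2, 0.02% Tween-20, with compound, started with 1mM L-Glutamine (added stock). Glutamate oxidase/HRP/Amplex red coupled fluorescence read at start and after 30 min at RT.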
# GLP1R inv ag: qHTS of GLP-1 Receptor Inverse Agonists (Inhibition Mode) | Glucagon-like peptide 1 receptor (Homo sapiens), P43220 | HEK293 GLP-1R CRE-luciferase, luminescence, 24 h; GLP-1R form is constitutively active | Potency, µM (titrated, usually from 38.3 µM), inactives show at the top dose activity change, negative = inhibition, actives largely listed as inhibitors | 1.6% of 410,000 active | AID 624417, 2012; note: % is set by controls: 0 for no effect and ±100 for the full control effect; nearly all actives have a fitted effect of over 55% in size
#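 Constitutively active GLP-1R drives a cAMP-responsive luciferase in stably transfected HEK293 cells; test compounds are added after overnight (12 h) attachment and left 24 hr, and signal loss in luminescence marks inhibition.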
# ALOX12 inh: Primary qHTS assay for inhibitors of human arachidonate 12S-lipoxygenase (ALOX12): Round 2. 1.1% of 580,000 active. purified 12hLO, xylenol orange hydroperoxide absorbance. Potency, µM (top dose mostly 108 µM), for inactives: at the highest dose activity change, negative = inhibition, usual class: inhibitors. Polyunsaturated fatty acid lipoxygenase ALOX12 (Homo sapiens), P18054; note: % is set by controls: 0 for no effect and ±100 for the full control effect
#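 Hydroperoxide product was detected by ferrous iron/xylenol orange as the 573 to 405 nm absorbance ratio. Arachidonic acid at 40 uM (final) was turned over for 30 min at room temperature by 150 nM human 12hLO, pH 7.0 Hepes buffer, after 15 min compound preincubation.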
# Glioma ERSR ind: qHTS for Inducers of the Endoplasmic Reticulum Stress Response (ERSR) in Human Glioma: qHTS; U87-MG GRP78 promoter luciferase reporter, 16 h; Potency, µM, inactives show at the top dose activation, actives largely listed as activators; 0.02% of 420,000 active; AID 602332, 2012; note: series mostly up to about 76 µM; % of control where 0% means no effect; nearly all actives have a fitted effect of over 35% in size
#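 ERSR induction read as luciferase luminescence (Bright-Glo, 10 min at room temperature) in stably transfected human U87-MG glioma cells exposed to compounds for 16 h, using GRP78 as sensor.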
# * = called active by the depositor; i = inactive; ? = inconclusive; nt = not tested or not shown; [ ] = dose if it differs, or a comment. Hits are enriched below; roughly 2.3% of the tested compounds scored in any of these assays. Calls come from the whole dose curve; as a rule, active = well fitted curve in the direction sought with a large enough effect; inconclusive = small, poorly fitted or top-dose-only effect, or another doubt; inactive = no such curve, though single readings can be large; an effect the other way counts as inactive or inconclusive. Potency is the fitted concentration of half-maximal effect.
SMILES,GLP-1R agonist,PTHR1 agonist,GLS inh,GLP1R inv ag,ALOX12 inh,Glioma ERSR ind
O=C(/C=C/c1ccc(-c2ccc(Cl)c(Cl)c2)o1)c1ccc(Br)cc1,nt,nt,nt,nt,12.6µM*,nt
O=C(OCCc1ccccc1)c1cccc([N+](=O)[O-])c1,nt,nt,nt,nt,45.2%,nt
CCCSc1nc2sc3c(c2c(=O)n1CC)CC(C)(C)OC3,20.0%,-5.1%,-2.4%,10µM*,0.1%,-3.1%
Cc1ccc(N(C(=O)c2nsc(Cl)c2Cl)C(C(=O)NC2CCCC2)c2ccc(O)cc2)cc1C (configuration not stated),4.7%,-17.1%,1.4%,?,-12.5%,-1.5%
CCOC(=O)c1ccc(NC(=O)CCNS(=O)(=O)c2cc(Br)cnc2N)cc1,5.1%,-6.5%,6.9%,?,22.5%,1.1%
CCn1cc(C(=O)NCCCN2CCC(C)CC2)c(=O)c2cc(S(=O)(=O)N(C)C3CCCCC3)ccc21,6.6%,-46.3%,8.2%,10µM*,3.6%,-4.3%
COc1cccc2ccn(CC(=O)NCc3ccccc3)c12,nt,nt,nt,nt,-4.5%,nt
CN(C)CCNC(=O)C12CC3(C)CC(C)(CC(C)(C3)C1)C2,3.4%,i,-5.6%,8.91µM*,0.0%,-1.7%
COc1ccc(C(=O)N(c2ccc(C)cc2)S(=O)(=O)c2ccc(C)cc2)cc1,nt,-5.2%,-13.0%,3.16µM*,?,-1.9%
Cc1ccc(N2CCN(S(=O)(=O)N3CCCCC3)CC2)cc1Cl,20.0%,-7.3%,2.6%,24.2%,-6.7%,-3.2%
O=C(c1ccc2cc[nH]c2c1)N1CCN(S(=O)(=O)c2cccc3nonc23)CC1,nt,nt,nt,nt,-22.2%,nt
Cc1ccc2occ(CC(=O)Nc3ccc(S(=O)(=O)N4CCCC(C)C4)cc3)c2c1 (configuration not stated),nt,-26.1%,11.5%,11.2µM*,0.7%,-3.6%
C/C(=N/NC(=O)c1cccs1)c1ccccc1,nt,nt,nt,nt,-24.4%,nt
CC(C)CC(NC(N)=O)C(=O)Nc1ccc(C(C)(C)C)cc1 (configuration not stated),nt,nt,nt,nt,2.0%,nt
COc1ccc([C@H]2C[C@H](n3cc(COC(=O)c4ccccc4)nn3)[C@@H](O)CN2CC2CCCCC2)cc1,2.1%,-5.1%,-4.8%,-26.5%,-9.6%,-2.6%
Cn1cc(CN2CCNc3cnc(Nc4ccccc4)cc3C2)cn1,nt,nt,nt,nt,19.6%[176 µM],nt
COc1cc(/C=N/NC(=O)C(=O)N2CCCCCC2)ccc1O,0.5%,-6.9%,8.91µM*,13.0%,165.5%,-7.7%
COc1cc(NC(=S)NC(=O)c2ccc(C(C)(C)C)cc2)ccc1NC(=O)c1cccs1,0.2%,i,16.9%,?,6.31µM*,-4.1%
Cc1ccc(-n2nc(C)c3c(C(=O)NC4CCN(Cc5ccccc5)CC4)cc(C)nc32)cc1,nt,nt,nt,nt,7.08µM*,nt
Clc1ccc(-n2nnc(-c3nccs3)n2)cc1Cl,-4.4%,-91.6%,26.1%,-9.3%,5.62µM*,3.0%
C=CCN=c1scc(-c2ccccc2)n1/N=C/c1ccccn1,10.7%,-32.1%,-9.0%,11.2µM*,?,-1.5%
CCN(CC)S(=O)(=O)c1ccc2oc(C(=O)NC3CCCc4ccccc43)c(C)c2c1 (configuration not stated),1.3%,-25.9%,0.0%,8.91µM*,-10.1%,-3.6%
Cc1cc(=O)c(C(=O)Nc2nnc(C(C)C)s2)nn1-c1ccc(Cl)cc1,nt,nt,nt,nt,-5.1%,nt
Cc1nc2ccccc2nc1CN1C(=O)C(=O)N(C2CCCC2)C1=O,nt,nt,nt,nt,20.4%,nt
Cc1cc(C(F)(F)F)nc(SC(C(=O)O)c2ccccc2)n1 (configuration not stated),nt,nt,nt,nt,11.2µM*,nt
SMILES,GLP-1R agonist,PTHR1 agonist,GLS inh,GLP1R inv ag,ALOX12 inh,Glioma ERSR ind
Cc1cccc(NC(=O)c2ccccc2-c2ccccc2)c1,14.1%,i,-5.7%,-8.2%[7.66 µM],8.2%,-0.1%
CC(=O)c1ccc(OCC(O)CN(C)CCOc2ccc(Br)cc2)cc1 (configuration not stated),-0.3%,-17.8%,-9.4%,10µM*,-6.0%,1.8%
Cc1cccc(C(=O)NNC(=S)NC(=O)c2ccccc2)c1,0.8%,-13.4%,-2.1%,?,121.6%,?
COc1ccc([C@H]2C[C@H](n3cc(-c4ccc(F)cc4)nn3)[C@@H](O)CN2Cc2cccs2)cc1,8.6%,i,4.3%,-16.0%,-3.0%,-3.3%
CCCCNC(=O)c1ccc(NC(=O)c2ccccc2C)cc1,nt,nt,nt,nt,-9.5%,nt
COc1ccc(COc2ccc(C#N)cc2OC)cc1F,nt,nt,nt,nt,-8.1%,nt
COc1ccc(S(=O)(=O)n2oc(=O)cc2-c2ccccc2)cc1OC,0.4%,-2.7%[57.5 µM],-6.3%,6.8%,14.1µM*,1.8%
Cc1c(C(=O)Nc2cnccn2)oc2ccccc12,9.0%,i,-5.2%,5.5%,18.0%,2.7%
Cc1nc(Nc2nc3ccccc3o2)nc(C)c1C,-0.6%,-27.2%,0.3%,?,-1.5%,-8.5%
O=C(NCc1ccco1)c1cc(S(=O)(=O)N2CCCc3ccccc32)ccc1Cl,2.4%,i,-15.1%,4.47µM*,-12.2%,-6.0%
C/C(=N/NC(=O)c1cccs1)c1ccc2ccccc2c1,nt,nt,nt,nt,10.6%,nt
CC(=O)N(Cc1ccc(F)cc1)C1=C(NCc2ccccc2)C(=O)c2ccccc2C1=O,-12.4%,-26.4%,-9.3%,10µM*,nt,-16.8%
COc1ccccc1N1CCN(C(=O)COc2cccc(C)c2C)CC1,13.6%,-5.3%,2.1%,7.08µM*,-11.2%,1.0%
Cc1cccc2cc(CN(Cc3ccccc3)C(=O)c3cccc(F)c3)c(Cl)nc12,-1.6%,-5.0%,2.3%,11.2µM*,-4.5%,-4.5%
C=CCNC(=O)[C@@H]1Cc2cn(CC3CC3)c3cccc(c23)[C@H](CC(C)C)N1,nt,nt,nt,nt,18.8%[176 µM],nt
CNC(=O)CCc1cn(Cc2ccc(C)cc2)c2ccccc12,nt,nt,nt,nt,16.9%,nt
COc1ccccc1OCC(=O)N1CCN(c2ccccc2OC)CC1,22.8%,-7.6%[57.5 µM],5.4%,-1.5%,?,-2.2%
